CDC25B-CDK2 inh – primary biochemical HTRF screen for blockers of M-phase inducer phosphatase 2 binding to CDK2/cyclin A; HTRF CDC25B-CDK2/CyclinA binding, anti-His/anti-Flag; hits give high values; z-score (no concentration beside the values); 94,000 compounds, 0.72% hits; AID 1259370, 2018; in the data active = z-score above about 3.2
TAR Tat displ – TAR RNA-Tat peptide displacers, HIV-1, primary screen, biochemical, FRET, FAM/TAMRA-labeled Tat. HIV-1 TAR RNA, Tat peptide displacement FRET; hits give high values. z-score (test concentration not listed). 100,000 compounds, 0.6% hits. AID 1259389, 2018; active = z-score of 3 or more in at least 2 runs
Starred values were filed as active, the others as inactive; nt = not tested or not shown. Compounds with a hit are over-represented: about 0.9% of the library has one in this group of screens.

SMILES	CDC25B-CDK2 inh	TAR Tat displ
CC(=O)Nc1ncc2c(n1)CC(c1ccco1)CC2=O (stereo not given)	3	-0.17
N#CC1=C2SCN(Cc3ccccc3)CN2C(=O)CC1c1cccc2ccccc12 (stereo not given)	0	-0.85
O=c1ccc(-c2ccc(S(=O)(=O)Nc3ccc(Br)cc3F)o2)n[nH]1	nt	18.2*
Cc1c2c(=O)n(-c3ccccc3)[nH]c2cc(=O)n1Cc1ccco1	4.33	9.62*
O=C(Nc1cccc(F)c1)c1cnn(-c2ccccc2)c1-n1cccc1	-1.58	-0.3
CCC(=O)N1c2ccccc2CC1C(=O)NC1CC1 (stereo not given)	nt	1.11
CCN1C(=O)C2(c3ccccc31)C(C(=O)Nc1ccc(F)c(F)c1)CC1CSCN12 (stereo not given)	nt	0.31
COCCNC(=O)Nc1ccc2snnc2c1	7.78*	1.79
CC1(C)OC(=O)C(=Cc2ccc(OCc3ccc(F)cc3)c([N+](=O)[O-])c2)C(=O)O1	-1.62	nt
COc1ccccc1N1CSC2=C(C#N)C(c3ccccc3)CC(=O)N2C1 (stereo not given)	4.93*	-2.24
CCc1nnc(NC(=O)c2cc(=O)n3c(nc4ccccc43)s2)s1	nt	3.75*
CCOC(=O)c1ccc(NC2=C(N3CCCCC3)C(=O)c3ccccc3C2=O)cc1	17.2*	nt
COc1ccc(NC(=O)CSc2nc(-c3cccs3)nc3cc(=O)[nH]n23)cc1	nt	14.4*
O=C(NCCCN1CCN(C2CCCCC2)CC1)C1CCN(c2nc3cccnc3s2)CC1	nt	-0.1
CCOC(=O)c1cnc(SC)nc1NC(=O)Nc1ccc(Br)cc1F	nt	3.09
Cc1nc(S(=O)(=O)Nc2cccc(Cl)c2)cn1C	nt	2.11
COc1ccc(-n2nnc(-c3nc(-c4ccccc4)no3)c2N)cc1OC	nt	0.58
CSc1nc2c(c(=O)[nH]1)C(c1ccc(O)c(O)c1)CC(=O)N2 (stereo not given)	5.59	17.7*
O=C1C=CC(=C(c2ccc(O)cc2)c2ccc(O)cc2)C=C1	nt	-0.04
CSc1cccc(NC(=O)CSc2nc(-c3ccc4c(c3)OCO4)nc3cc(=O)[nH]n23)c1	nt	21.9*
O=C1c2ccccc2C(=O)c2c1ccc(C(=O)O)c2[N+](=O)[O-]	-0.12	nt
O=C1[C@@H]2CSC(c3ccc(Cl)cc3)N2C(=O)N1c1ccc(F)cc1 (stereo not given in full)	-1.34	-0.02
N#CC1=C2SCN(c3ccc(Cl)cc3)CN2C(=O)CC1c1ccccc1 (stereo not given)	7.35*	-1.7
CCC(C)NC(=O)c1ccc2c(c1)N=C(C)c1cc(C)ccc1S2 (stereo not given)	-1.87	5.86*
CCc1ccc(C2CC(=O)N3CN(c4ccccc4)CSC3=C2C#N)cc1 (stereo not given)	4.46*	-1.18
SMILES	CDC25B-CDK2 inh	TAR Tat displ
O=C(CSc1ccc2nnc(-c3cccs3)n2n1)Nc1nc2ccccc2s1	-1.25	nt
COc1ccccc1C1CC(=O)N2CN(Cc3ccccc3)CSC2=C1C#N (stereo not given)	5.31*	0.76
CCc1nnc(NC(=O)Cn2c(=O)sc3ccccc32)s1	-0.08	nt
C=CCSc1nc2c(c(=O)[nH]1)C(c1cc(C)ccc1C)CC(=O)N2 (stereo not given)	1.39	1.29
Cc1cc(=O)cc(C)n1-c1ccc(C(=O)O)cc1	0.84	-1.72
COc1cc2ncc(S(=O)(=O)c3ccccc3)c(N3CCC(C)CC3)c2cc1OC	1.55	1.04
CN(C(=O)CSc1nc(-c2ccccc2)nc2cc(=O)[nH]n12)c1ccccc1	nt	1.6
Cc1nc(NC2=NCN(Cc3ccco3)CN2)nc2ccccc12	-1.24	1.81
O=C(NCCN1CCCC1)c1cc(-c2ccccn2)nc2ccccc12	nt	-0.09
CSc1ccccc1C(=O)c1ccccc1C(=O)O	-1.54	nt
CCc1cccc(Nc2nc3ccccc3n3c(C)nnc23)c1	-2.06	1.92
O=c1[nH]c2cc(-c3noc(CNS(=O)(=O)c4ccccc4)n3)ccc2n1C1CCCC1	nt	1.49
COc1ccc(OC)c(-c2nc3c(c(=O)[nH]2)Cc2cc(C)ccc2O3)c1	-0.77	0.5
COc1ccc(-c2noc(CN(C3CCCCC3)S(=O)(=O)c3ccc(F)cc3)n2)cc1	0.26	0.49
COc1ccc(Nc2ncnc3sc(C(=O)O)c(C)c23)cc1OC	nt	35.2*
CCC(C)NC(=O)c1cnn(-c2ccc(F)cc2)c1-n1cccc1 (stereo not given)	nt	0.2
O=C(NCCCO)Nc1ccc2snnc2c1	6.54*	1.53
Cc1cccc(C(=O)N2CCc3cc4ccc(C)cc4nc32)c1	1.48	-3.96
CC1CCCCN1CCN1C(=O)c2ccc(-c3ccco3)n2CC1(C)C(=O)NC1CCCCC1 (stereo not given)	nt	-3.22
c1ccc(-n2cnc3cc(NCc4ccco4)ccc32)cc1	3.31	-0.51
CCC(=O)Nc1ccc2nc(SCc3cc(=O)n4nc(CC)sc4n3)sc2c1	nt	0.25
CCCSc1ncnc2scc(-c3ccccc3)c12	-2	0.14
CCN(CC)Cc1ccc(O)c2ncccc12	13.1*	1.32
COC(=O)c1ccc(Nc2nncc(=O)[nH]2)cc1	6.29*	0.52
CCn1cnc2cc(NCc3nc4ccccc4n3C)ccc21	2.55	-0.54
SMILES	CDC25B-CDK2 inh	TAR Tat displ
O=C(Nc1nn2c(-c3ccco3)nnc2s1)c1cccc(F)c1	-2.14	-2.58
CCCCn1c(C(O)c2ccccc2)nc2ccccc21 (stereo not given)	0.42	3.48
Cc1cc(C)c(S(=O)(=O)Nc2ccc(O)cc2)c(C)c1	-0.75	0.57
COc1ccc(NS(=O)(=O)c2ccc3c(c2)NC(=O)CC(C)S3)c(OC)c1 (stereo not given)	nt	-0.15
O=C1Cc2cc(S(=O)(=O)NCc3ccncc3)cc3c2N1CCC3	nt	0.16
CCn1cc2nc(SCc3ccccc3)n(CCc3ccccc3)c(=O)c2n1	nt	-0.52
Cc1cc2nc(CSc3nnc(NC(=O)c4ccco4)s3)cc(=O)n2o1	nt	0.39
Cc1cc2c(N)cccc2nn1	17.2*	nt
COc1ccc(N2CSC3=C(C#N)C(c4ccc(Cl)cc4)CC(=O)N3C2)cc1OC (stereo not given)	1.5	2.36
COc1ccc(C2CC(=O)N3CN(c4ccccc4OC)CSC3=C2C#N)cc1 (stereo not given)	4.26*	-2.12
CCC1(C)CC(=O)c2c(ccc3oc(C(=O)NC4CCC(C)CC4)c(C)c23)O1 (stereo not given)	-0.96	1.67
N#CC1=C2SCN(c3cccc(Cl)c3)CN2C(=O)CC1c1ccccc1 (stereo not given)	9.15*	-1.98
CC1(C)C(=O)N(CC(=O)NC2CCCC2)c2ccccc21	nt	0.4
O=C(O)CN(CC(=O)O)S(=O)(=O)c1ccccc1	nt	16.5*
CCCNS(=O)(=O)c1ccc2c(c1)NC(=O)CS2	nt	3.87
OCCNCc1cccc(Oc2nnnn2-c2ccccc2)c1	nt	0.8

Screening data (PubChem BioAssay)
